PubChem BioAssay (EPA / NIEHS)
Results filed as inconclusive are left out. Active and inactive are the calls of the source. Rule for the calls, unless noted: active = hit-call score of the fitted dose curve at least 0.9, where 1 is the maximum; inactive = score below 0.9.

Legend:
TTR (gene 7276) = experiment: CCTE_GLTED_hTTR_0.5uM: CCTE's human Transthyretin (hTTR) Inhibition Assay, with 0.5uM TTR, Great Lakes Toxicology and Ecology Division (GLTED) Lab (AID 2284320)
How it was run: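 Cell-free displacement assay in which human TTR at 0.5 uM was incubated with test chemical for 2 h. Displacement of the ANSA probe was read by fluorescence at 380 nm excitation/475 nm emission. Loss of signal was fitted in the positive direction versus DMSO.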

[1] = Tanguay_ZF_120hpf_MO24: Oregon State University Tanguay Lab 24 Hour Post-fertilization zebrafish Assay for Mortality (AID 2284389)
How it was run: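 Dechorionated wild-type zebrafish embryos, 1 per well, statically exposed from 6 hpf at 28C, 0.64% DMSO final. Mortality scored as binary present/absent at 24 hpf by brightfield microscopy, relative to DMSO.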

[2] = Tanguay_ZF_120hpf_AXIS: Oregon State University Tanguay Lab 120 Hour Post-fertilization zebrafish Assay for Axial Malformation (AID 2284398)
How it was run: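 Dechorionated 5D wild-type zebrafish embryos exposed statically, one per well, from 6 to 120 hpf at 28C, 0.64% DMSO. Axial malformation scored as present/absent by brightfield microscopy at 120 hpf; dead embryos not scored.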

[3] = Tanguay_ZF_120hpf_MORT: Oregon State University Tanguay Lab 120 Hour Post-fertilization zebrafish Assay for Mortality (AID 2284399)
How it was run: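 Dechorionated wild-type Tropical 5D zebrafish embryos, one per well from 6 hpf, static exposure to 120 hpf at 28C in sealed dark plates, 0.64% DMSO final. Mortality scored as binary by brightfield at 24 and 120 hpf.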

[4] = Tanguay_ZF_120hpf_EDEM: Oregon State University Tanguay Lab 120 Hour Post-fertilization zebrafish Assay for Edema Malformation (AID 2284400)
How it was run: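 Dechorionated Tropical 5D wild-type embryos, one per well, statically exposed from 6 to 120 hpf at 28C in 0.64% DMSO. Edema scored present/absent by brightfield microscopy at 120 hpf; dead embryos not scored; fit versus DMSO.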

[5] = CCTE_Padilla_ZF_Score.Craniofacial: CCTE's 144 Hour Post-fertilization zebrafish Assay Score for Craniofacial Malformation, Padilla Lab (AID 2284405)
How it was run: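 Wild-type zebrafish embryos (with chorions), one per well in 10% Hanks', were dosed at 6–8 hpf in sealed plates and kept at 26C. They were rinsed at 5 dpf. At 6 dpf two blinded assessors scored craniofacial malformations by brightfield stereomicroscopy.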

[6] = CCTE_Padilla_ZF_Score.Swim_bladder: CCTE's 144 Hour Post-fertilization zebrafish Assay Score for Swim Bladder Malformation, Padilla Lab (AID 2284408)
How it was run: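 Wild-type zebrafish embryos, one per well in 10% Hanks', dosed at 6–8 hpf, sealed, reared at 26C and rinsed at 5 dpf. Blinded assessors scored uninflated swim bladder by stereomicroscopy at 6 dpf, relative to DMSO.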

[7] = CCTE_Padilla_ZF_Score.Position: CCTE's 144 Hour Post-fertilization zebrafish Assay Score for Position, Padilla Lab (AID 2284409)
How it was run: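 Wild-type zebrafish embryos (with chorions) exposed singly from 6–8 hpf in sealed wells of Hanks' solution at 26C, rinsed at 5 dpf. At 6 dpf, blinded assessors scored abnormal water-column position by brightfield stereomicroscopy, relative to DMSO.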

[8] = CCTE_Padilla_ZF_Score.Living: CCTE's 144 Hour Post-fertilization zebrafish Assay Score for Viability, Padilla Lab (AID 2284410);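 note: larval death at 6 dpf judged by absent heartbeat or coagulation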
How it was run: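 Wild-type zebrafish embryos were exposed singly from 6–8 hpf in sealed wells of Hanks' solution at 26C, then rinsed at 5 dpf. At 6 dpf, blinded assessors scored mortality (no heartbeat or coagulation) by stereomicroscopy, fitted against DMSO.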

[9] = CCTE_Padilla_ZF_Score.General: CCTE's 144 Hour Post-fertilization zebrafish Assay Score for General Malformation, Padilla Lab (AID 2284411)
How it was run: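 Wild-type zebrafish embryos were plated singly at 6-8 hpf in 10% Hanks' and exposed in sealed wells at 26C until rinsed on 5 dpf. At 6 dpf two blinded assessors scored mortality, hatching and malformations by stereomicroscopy; gain-of-signal versus DMSO.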

[10] = CCTE_Padilla_ZF_Score.Tail: CCTE's 144 Hour Post-fertilization zebrafish Assay Score for Tail Malformation, Padilla Lab (AID 2284414)
How it was run: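 Wild-type zebrafish embryos, one per well in 200 uL 10% Hanks', dosed at 6-8 hpf, sealed, and kept at 26 C on a 14:10 h light cycle. Chemical was rinsed out at 5 dpf. Blinded brightfield scoring of tail defects followed at 6 dpf.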

[11] = CCTE_Padilla_ZF_Score.Blood_pooling: CCTE's 144 Hour Post-fertilization zebrafish Assay Score for Blood Pooling, Padilla Lab (AID 2284415)
How it was run: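 Wild-type outbred zebrafish embryos, one per well in 10% Hanks', exposed from 6–8 hpf in sealed plates at 26C on 14:10 h light:dark, rinsed at 5 dpf. Blinded stereomicroscope scoring of blood pooling at 6 dpf; gain-of-signal versus DMSO.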

SERPINA7 (gene 6906) = experiment: CCTE_GLTED_hTBG: CCTE's human Thyroxine-binding Globulin (TBG) Inhibition Assay, Great Lakes Toxicology and Ecology Division (GLTED) Lab (AID 2284343; active = hit-call score of the fitted dose curve at least 0.9, where 1 is the maximum;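 note: active chemicals lower fluorescence versus DMSO baseline by displacing probe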)
How it was run: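 Cell-free binding assay in which human TBG is incubated with test chemical for 2 hours and displacement of the fluorescent probe ANSA is read at 380 nm excitation/475 nm emission. Activity is fitted against DMSO as the negative control.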

[12] = CCTE_Mundy_HCI_iCellGluta_NOG_NeuronCount: CCTE's Neurite Outgrowth Assay in iCellGluta cells for Neuron Count, Mundy Lab (AID 2284340; active = hit-call score of the fitted dose curve at least 0.9, where 1 is the maximum;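 note: cells fixed about 48 h after compound addition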)
How it was run: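 Neuron count read by automated high-content imaging of Hoechst 33342 and betaIII-tubulin/Alexa Fluor-488 labelling in human iPSC glutamatergic neurons. Activity fitted relative to DMSO.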

[13] = CCTE_Mundy_HCI_iCellGluta_NOG_NeuriteCount: CCTE's Neurite Outgrowth Assay in iCellGluta cells for Neurite Count, Mundy Lab (AID 2284342; active = hit-call score of the fitted dose curve at least 0.9, where 1 is the maximum;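 note: chemical exposure about 48 hours starting 2 hours after plating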)
[14] = CCTE_Padilla_ZF_Score.Spine: CCTE's 144 Hour Post-fertilization zebrafish Assay Score for Spine Malformation, Padilla Lab (AID 2284407)
How it was run: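 Wild-type zebrafish embryos, one per well in Hanks' solution, dosed at 6–8 hpf in sealed plates at 26C, 14:10 h light:dark; rinsed at 5 dpf. Two blinded assessors scored spinal defects by stereomicroscopy at 6 dpf; fitted versus DMSO.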

[15] = CCTE_Padilla_ZF_Score.Edema: CCTE's 144 Hour Post-fertilization zebrafish Assay Score for Edema Malformation, Padilla Lab (AID 2284406)
How it was run: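 Wild-type zebrafish embryos, one per well in Hanks' solution, dosed at 6-8 hpf, sealed and reared at 26C on a 14:10 h cycle; rinsed on 5 dpf. At 6 dpf, blinded assessors scored edema by stereomicroscopy.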

Measured: AC50

OCC(F)(F)C(F)(F)C(F)(F)C(F)(F)C(F)(F)C(F)(F)CO
active: TTR (gene 7276) 11.2 µM | [5] 80.4 µM | [6] 11.6 µM | [9] 47.7 µM
inactive: [1] | [2] | [3] | [4] | [7] | [8] | [10] | [11]

NC(=O)C(F)(F)C(F)(F)C(F)(F)C(F)F
active: TTR (gene 7276) 45.2 µM
inactive: [1] | [2] | [3] | [4] | [5] | [6] | [7] | [8] | [9] | [10] | [11]

C=CC(=O)OCCC(F)(F)C(F)(F)C(F)(F)C(F)(F)F
active: [6] 88.3 µM | [8] 20.9 µM | [9] 76.7 µM
inactive: TTR (gene 7276) | [1] | [2] | [3] | [4] | [5] | [7] | [10] | [11]

FC(F)(F)C(F)(F)C(F)(F)C(F)(F)C(F)(F)C(F)(F)CC[Si](Cl)(Cl)Cl
inactive: [1] | [2] | [3] | [4]

O=C(c1ccccc1)c1ccc(O)cc1O
active: SERPINA7 (gene 6906) 9.12 µM
inactive: [9]

FC(F)(F)C(F)(F)C(F)(F)C(F)(F)C(F)(F)C(F)(F)C(F)(F)CCI
active: TTR (gene 7276) 22.5 µM
inactive: [1] | [2] | [3] | [4] | [5] | [6] | [7] | [8] | [9] | [10] | [11]

CCN(CCO)S(=O)(=O)C(F)(F)C(F)(F)C(F)(F)C(F)(F)C(F)(F)C(F)(F)C(F)(F)C(F)(F)F
inactive: [12] | [13] | [1] | [2] | [3] | [4] | [5] | [6] | [7] | [8] | [9] | [10] | [11]

OC(O)C(F)(F)C(F)(F)F
inactive: [1] | [2] | [3] | [4] | [5] | [6] | [7] | [8] | [9] | [10] | [11]

CC(C)CCCC(C)CCO (stereo unspecified)
inactive: [9]

NCC(F)(F)C(F)(F)C(F)(F)C(F)(F)C(F)(F)C(F)(F)F
inactive: [5] | [6] | [7] | [8] | [10] | [11]
active: [9] 75.3 µM

OCC(F)(F)C(F)(F)C(F)(F)CO
inactive: [1] | [2] | [3] | [4] | [5] | [6] | [7] | [8] | [9] | [10] | [11]

COC(F)(C(F)F)C(F)(F)F (stereo unspecified)
inactive: [1] | [2] | [3] | [4] | [5] | [6] | [7] | [8] | [9] | [10] | [11]

CCN(CC)c1ccc(C=O)cc1
inactive: [9]

O=C(Cl)C(F)(F)C(F)(F)C(F)(F)C(F)(F)C(F)(F)C(F)(F)F
inactive: [5] | [14] | [6] | [7] | [8] | [10] | [11]
active: TTR (gene 7276) 0.685 µM | [9] 76.8 µM

OCC(O)CC(F)(F)C(F)(F)C(F)(F)C(F)(F)F (stereo unspecified)
inactive: [1] | [2] | [3] | [4] | [5] | [6] | [7] | [8] | [9] | [10] | [11]

FC(F)(F)C(F)(F)C(F)(F)CC1CO1 (stereo unspecified)
inactive: [1] | [2] | [3] | [4] | [5] | [15] | [6] | [7] | [8] | [9] | [10] | [11]
